Assay results taken from article PMC8384837, “Expanding the binding specificity for RNA recognition by a PUF domain”.

Experiments:
Test in all cases: yeast three-hybrid, YBZ-1, SC-Leu-His + 0.5 mM 3-AT, 4 days
Details in all cases: tags: N-Gal4 AD-HA kept; label: inside an RPR1-promoter hybrid RNA with tandem MS2 sites; ssRNA
[1] = target: PUM1 PUF domain R3-MCK (Homo sapiens, UniProt Q14671 828-1176, C935M;R936C;Q939K)
In short: (§1)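 Each repeat of the Pumilio-1 PUF domain was randomized at its three base-contacting residues, and these libraries were co-expressed from a centromeric plasmid with matching RNA elements in strain YBZ-1. After four days on SC-Leu (input) or SC-Leu-His + 0.5 mM 3-AT (selection), the repeat regions were PCR-amplified and Illumina-sequenced. The interaction score compares variant frequency between input and selection as a log change, computed in log2 with a pseudocount of 1 for absent variants.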

[2] = target: PUM1 PUF domain R3-QRR (Homo sapiens, UniProt Q14671 828-1176, C935Q;Q939R)
In short: as §1

[3] = target: PUM1 PUF domain R8-MYL (Homo sapiens, UniProt Q14671 828-1176, N1122M;Q1126L)
PUM1 PUF domain R8-MYL, sequence (Q14671 828-1176 N1122M/Q1126L): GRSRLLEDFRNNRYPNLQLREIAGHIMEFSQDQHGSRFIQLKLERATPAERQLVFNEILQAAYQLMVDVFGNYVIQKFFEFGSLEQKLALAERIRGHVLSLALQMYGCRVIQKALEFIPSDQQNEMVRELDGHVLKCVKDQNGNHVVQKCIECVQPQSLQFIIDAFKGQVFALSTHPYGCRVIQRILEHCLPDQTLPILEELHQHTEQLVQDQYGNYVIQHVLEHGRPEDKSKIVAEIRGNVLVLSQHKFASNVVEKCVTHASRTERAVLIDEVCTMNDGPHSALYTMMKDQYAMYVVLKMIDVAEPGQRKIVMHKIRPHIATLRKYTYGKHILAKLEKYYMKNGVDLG
In short: as §1

[4] = target: PUM1 PUF domain R5-GYV (Homo sapiens, UniProt Q14671 828-1176, C1007G;R1008Y;Q1011V)
In short: as §1

[5] = target: T1, PUM1 PUF domain R6-DWQ (Homo sapiens, UniProt Q14671 828-1176, N1043D;Y1044W)
T1 sequence: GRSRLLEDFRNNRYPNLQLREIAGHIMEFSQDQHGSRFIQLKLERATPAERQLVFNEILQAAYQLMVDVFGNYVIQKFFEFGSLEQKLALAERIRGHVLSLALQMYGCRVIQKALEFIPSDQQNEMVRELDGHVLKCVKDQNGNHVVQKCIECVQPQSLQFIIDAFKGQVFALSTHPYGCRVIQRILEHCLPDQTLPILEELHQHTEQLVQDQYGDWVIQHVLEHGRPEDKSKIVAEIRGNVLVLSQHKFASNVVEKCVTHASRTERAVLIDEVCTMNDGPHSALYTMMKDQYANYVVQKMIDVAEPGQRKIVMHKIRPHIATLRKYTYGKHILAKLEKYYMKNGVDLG
In short: as §1

[6] = target: PUM1 PUF domain R3-VCQ (Homo sapiens, UniProt Q14671 828-1176, C935V;R936C)
PUM1 PUF domain R3-VCQ, sequence (Q14671 828-1176 C935V/R936C): as the sequence (Q14671 828-1176 N1122M/Q1126L) above, with C108V, R109C, M295N, L299Q counted along it
In short: as §1

[7] = target: PUM1 PUF domain R1-GGR (Homo sapiens, UniProt Q14671 828-1176, S863G;R864G;Q867R)
PUM1 PUF domain R1-GGR, sequence (Q14671 828-1176 S863G/R864G/Q867R): as the sequence (Q14671 828-1176 N1122M/Q1126L) above, with S36G, R37G, Q40R, M295N, L299Q counted along it
In short: as §1

[8] = target: PUM1 PUF domain R1-NFR (Homo sapiens, UniProt Q14671 828-1176, S863N;R864F;Q867R)
In short: as §1

[9] = target: PUM1 PUF domain R5-HQD (Homo sapiens, UniProt Q14671 828-1176, C1007H;R1008Q;Q1011D)
PUM1 PUF domain R5-HQD, sequence (Q14671 828-1176 C1007H/R1008Q/Q1011D): as the sequence (Q14671 828-1176 N1122M/Q1126L) above, with C180H, R181Q, Q184D, M295N, L299Q counted along it
In short: as §1

[10] = target: PUM1 PUF domain R5-KLM (Homo sapiens, UniProt Q14671 828-1176, C1007K;R1008L;Q1011M)
PUM1 PUF domain R5-KLM, sequence (Q14671 828-1176 C1007K/R1008L/Q1011M): as the sequence (Q14671 828-1176 N1122M/Q1126L) above, with C180K, R181L, Q184M, M295N, L299Q counted along it
In short: as §1

[11] = target: PUM1 PUF domain R5-MKR (Homo sapiens, UniProt Q14671 828-1176, C1007M;R1008K;Q1011R)
In short: as §1

[12] = target: PUM1 PUF domain R5-PWL (Homo sapiens, UniProt Q14671 828-1176, C1007P;R1008W;Q1011L)
In short: as §1

[13] = target: PUM1 PUF domain R1-KTR (Homo sapiens, UniProt Q14671 828-1176, S863K;R864T;Q867R)
PUM1 PUF domain R1-KTR, sequence (Q14671 828-1176 S863K/R864T/Q867R): as the sequence (Q14671 828-1176 N1122M/Q1126L) above, with S36K, R37T, Q40R, M295N, L299Q counted along it
In short: as §1

PUM1 PUF domain R3-MCK, sequence (Q14671 828-1176 C935M/R936C/Q939K): as the sequence (Q14671 828-1176 N1122M/Q1126L) above, with C108M, R109C, Q112K, M295N, L299Q counted along it

GGCUAGAACUAGUGGAUCCCCCGGCGCCCGGCGGCUCGAGCCCGGGUAAGUGUAAGUAGUCUGCAUGCCGCCGGGCGCCAUGCCUGCAGGUCGACUCUAGAAAACAUG
binding signal [1]: 4.78 log2 enrichment (interaction score) | binding signal [2]: 3.94 log2 enrichment (interaction score)

GGCUAGAACUAGUGGAUCCCCCGGCGCCCGGCGGCUCGAGCCCGGGUAAGCGUAAAUAGUCUGCAUGCCGCCGGGCGCCAUGCCUGCAGGUCGACUCUAGAAAACAUG
binding signal [3]: 2.58 log2 enrichment (interaction score)

GGCUAGAACUAGUGGAUCCCCCGGCGCCCGGCGGCUCGAGCCCGGGUAAGUGUGAAUAGUCUGCAUGCCGCCGGGCGCCAUGCCUGCAGGUCGACUCUAGAAAACAUG
binding signal [4]: 2.9 log2 enrichment (interaction score)

GGCUAGAACUAGUGGAUCCCCCGGCGCCCGGCGGCUCGAGCCCGGGUAAGUGCAAAUAGUCUGCAUGCCGCCGGGCGCCAUGCCUGCAGGUCGACUCUAGAAAACAUG
binding signal [5]: 2.44 log2 enrichment (interaction score)

GGCUAGAACUAGUGGAUCCCCCGGCGCCCGGCGGCUCGAGCCCGGGUAAGUGUAAUUAGUCUGCAUGCCGCCGGGCGCCAUGCCUGCAGGUCGACUCUAGAAAACAUG
binding signal [6]: 0.32 log2 enrichment (interaction score) | binding signal [2]: 4.3 log2 enrichment (interaction score)

GGCUAGAACUAGUGGAUCCCCCGGCGCCCGGCGGCUCGAGCCCGGGUAAGUGUAAAUCGUCUGCAUGCCGCCGGGCGCCAUGCCUGCAGGUCGACUCUAGAAAACAUG
binding signal [7]: 3.41 log2 enrichment (interaction score) | binding signal [8]: 6.39 log2 enrichment (interaction score)

GGCUAGAACUAGUGGAUCCCCCGGCGCCCGGCGGCUCGAGCCCGGGUAAGUGUUAAUAGUCUGCAUGCCGCCGGGCGCCAUGCCUGCAGGUCGACUCUAGAAAACAUG
binding signal [9]: 3.03 log2 enrichment (interaction score) | binding signal [10]: 0.44 log2 enrichment (interaction score) | binding signal [11]: 1.52 log2 enrichment (interaction score) | binding signal [12]: 3.31 log2 enrichment (interaction score)

GGCUAGAACUAGUGGAUCCCCCGGCGCCCGGCGGCUCGAGCCCGGGUAAGUGUAAAUUGUCUGCAUGCCGCCGGGCGCCAUGCCUGCAGGUCGACUCUAGAAAACAUG
binding signal [7]: 1.86 log2 enrichment (interaction score) | binding signal [13]: 4.86 log2 enrichment (interaction score)
